# Source: PubChem BioAssay (NCATS)
# Results filed as inconclusive are left out. Unmarked numbers belong to inactive results. Activity calls are given as the source filed them. Calls come from the whole dose curve; as a rule, active = well fitted cell-killing curve with a large enough effect; inconclusive = small, poorly fitted or top-dose-only effect; inactive = no such curve, though single readings can be large or run the other way.
# Assay: qHTS of pediatric cancer cell lines to identify multiple opportunities for drug repurposing: Primary screen for Saos-2 cells (AID 1347097); note: nearly all actives have a fitted effect of over 40% in size
# Conditions: Saos-2 viability, CellTiter-Glo ATP luminescence, 48 h; series mostly up to 46 µM; activity change, negative = cytotoxic: at the top concentration
# Source text: Drug repurposing or repositioning has been offered as a strategy for drug development in oncology programs. This approach has special potential for childhood cancers and other rare or orphan diseases, where the expected return on new drug development has been a disincentive to pharmaceuticals. […] In this project we exploit the poly-pharmacology of drugs to discover new indications via phenotypic screening of a panel of 19 well-characterized cell lines derived from solid tumors seen in children and adolescents. The goal is to identify approved drugs with previously unrecognized anticancer properties that has the potential to reveal new mechanisms and biological processes involved in carcinogenesis or drug resistance. We employed a titration-based paradigm (quantitative high-throughput screening or qHTS), where all compounds were tested at multiple concentrations for their effect on cell viability. Concentration-response curves (CRCs) were derived directly from the primary screen, and both potency and efficacy values were used to identify compounds with robust bioactivity profiles. We screened the NIH Chemical Genomics Center (NCGC) Pharmaceutical Collection (NPC) and Mechanism Interrogation Plate (MIPE) small molecule collections of approved and investigational compounds against these cell lines; and measured metabolically active cells after 48 hours of compound treatment as a proxy for cell viability. […] Assay Submitter: Nathalia J. Martinez, National Center for Advancing Translational Sciences, National Institutes of Health, Rockville, MD, USA; email: natalia.martinez@nih.gov Shen, M et al. Quantitative high-throughput phenotypic screening of pediatric cancer cell lines identifies multiple opportunities for drug repurposing. Oncotarget 2017 Dec 19;9(4):4758-4772. PMID 29435139.
# The cells were obtained from University of North Carolina (UNC), Pediatric Preclinical Testing Program (PPT), and Coriell Institute (CI). qHTS cell viability assay: Cells were assayed in growth media at a density of 500-1,000 cells/well. Five microliters of cells were dispensed into 1,536-well, white, solid-bottom, TC-treated plates (Greiner Bio One) using a multidrop dispenser and incubated at 37 degrees C, 5% CO2, under a humidified atmosphere for 5 hours. Twenty-three nanoliters of compounds and controls (neutral control DMSO or positive control bortezomib at final concentration of 2.3 µM) were subsequently transferred by Kalypsys pintool. For primary screens, the MIPE collection was tested at 11-point dilutions (final concentrations range from 0.78 nM to 46 µM) and the NPC collection at 8-point dilutions (final concentrations range from 0.59 nM to 46 µM). Compounds tested in follow-up screens were assayed at 11-point dilutions. Cells were incubated for 48 hours, followed by addition of 3 µL of CellTiter-Glo (Promega). After a 15 min incubation at room temperature, samples were analyzed for luminescence intensity using a ViewLux High-throughput CCD imager equipped with clear filters.
# % is set by controls: 0 for no effect and ±100 for the full control effect; potency is the fitted concentration of half-maximal effect.
Structure (SMILES),"activity change, negative = cytotoxic",Potency
COc1ccc(C(=O)N2CCCC2=O)cc1,-13.2%,–
COc1ccc2c(C(=O)c3ccc(Cl)cc3)c(C)n(CC(=O)O)c2c1,-8.93%,–
CCCC[N+]1(C)[C@@H]2CC(OC(=O)[C@H](CO)c3ccccc3)C[C@H]1[C@@H]1O[C@@H]12 (stereo not given in full),-11.4%,–
NC1(c2ccccc2)CCCCC1,-36% [at 92.7 µM],–
C[C@@H]1CN(C2CCC(C#N)(c3ccc(F)cc3)CC2)CC[C@]1(C(=O)O)c1ccccc1 (stereo not given in full),12.9%,–
NC(=O)OCCCc1ccccc1,8.46%,–
CC(C)(O)C(Cl)(Cl)Cl,6.1%,–
CCOC(=O)c1ncn2c1CN(C)C(=O)c1c(I)cccc1-2,11.7%,–
CC1Sc2c(C(=O)O)c(=O)c3cc(F)c(N4CCNCC4)cc3n21 (stereo not given),65.1%,–
CC1COC2(c3ccccc3Cl)c3cc(Cl)ccc3NC(=O)CN12 (stereo not given),-20.2%,–
COP(=O)(OC)OC=C(Cl)Cl,21%,–
COc1ccc(CN2CCNCC2)c(OC)c1OC,-10.3%,–
CC#C[C@]1(O)CC[C@H]2[C@@H]3C[C@H](C)C4=CC(=O)CC[C@]4(C)[C@H]3CC[C@@]21C,-27.1%,–
COP(=S)(OC)Oc1ccc(S(N)(=O)=O)cc1,3.05%,–
CN1C[C@@H](NS(=O)(=O)N(C)C)C[C@@H]2c3cccc4c3c(cn4C)C[C@H]21,11.7%,–
COc1ccc2[nH]cc(CCN(C(C)C)C(C)C)c2c1,-4.75% [at 92.7 µM],–
CCC(=O)O[C@H]1CC[C@H]2[C@@H]3CCC4=CC(=O)CC[C@]4(C)[C@H]3CC[C@]12C,-21.7%,–
Clc1ccc(C(OCCN2CCCCC2)c2ccccc2)cc1 (stereo not given),-27.9%,–
Oc1ccc2[nH]cc(CCCCN3CC=C(c4ccccc4)CC3)c2c1,-25.4%,–
O=C(O)Cc1ccccc1,-16.9%,–

Structure (SMILES),"activity change, negative = cytotoxic",Potency
C[N+](C)(C)CCOC(=O)C(O)(c1ccccc1)c1ccccc1,-7.67%,–
Cc1nnc2n1-c1sc(CCC(=O)N3CCOCC3)cc1C(c1ccccc1Cl)=NC2,-9.47%,–
CN1CCc2cc(Cl)c(O)cc2[C@H]2c3ccccc3CC[C@@H]21,-1.36%,–
CCOC(=O)C1(c2ccccc2)CCN(CCc2ccc(N)cc2)CC1,-24.9%,–
CN1C(=O)CN=C(c2ccccc2)c2cc([N+](=O)[O-])ccc21,5.73%,–
ClCc1cccc(Cl)c1,-1.58%,–
CCN1CCCC1CNC(=O)C(O)(c1ccccc1)c1ccccc1 (stereo not given),-2.08%,–
C[C@]12CC[C@H](O)CC1=CC[C@@H]1[C@@H]2CC[C@]2(C)C(=O)CC[C@@H]12,0.757%,–
COc1ccc(OC)c(CC(C)N)c1 (stereo not given),-22.6% [at 92.7 µM],–
CCCCC1C(=O)NC(=O)N(C2CCCCC2)C1=O (stereo not given),1.66%,–
CC(C)=C[C@@H]1[C@@H](C(=O)OCc2coc(Cc3ccccc3)c2)C1(C)C,-21%,–
CCCCCCCCCCCC[N+](C)(C)CCOc1ccccc1,–,13.3 µM (active)
CCOC(C(=O)OCCN(C)C)(c1ccccc1)c1ccccc1,4.07%,–
CC(C)(C)OC(=O)c1ncn2c1[C@@H]1CCCN1C(=O)c1c(Br)cccc1-2,11.2%,–
CN1C2CCC(C)(C)C1CC(OC(=O)C(O)(c1cccs1)c1cccs1)C2 (stereo not given),-20.7%,–
CN1[C@@H]2CC[C@H]1CC(OC(=O)c1cc(Cl)cc(Cl)c1)C2 (stereo not given in full),–,75 µM (active)
C[C@]12CC[C@H]3[C@@H](CCC4=CC(=O)CC[C@@H]43)[C@@H]1CC[C@@H]2O,-24.1%,–
Nc1ccccc1C(=O)OCC(O)CO (stereo not given),12.6%,–
COc1cc(C[C@@H](C)N)c(OC)cc1Br,-19% [at 92.7 µM],–
c1ccc2c(c1)Sc1ccccc1N2CC1CN2CCC1CC2 (stereo not given),–,26.6 µM (active)
